The structures appear in SMILES notation. The panel holds about 79,000 compounds, 15% with a hit somewhere; the sample as a whole holds those more often. Values without a mark were called inactive. Activity calls are given as the source filed them. No stated cut-off is given here; in the data, active means growth inhibition above about 70%; inactive means the rest.

Assay [1] is described as follows: NCI Yeast Anticancer Drug Screen. Data for the rad50 strain (AID 155).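 Further: 0% = growth of vehicle-only cultures of the same strain.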 The settings on record: S. cerevisiae rad50 strain growth inhibition; at 50.0 µM; stronger effect = higher value. An outline of the steps:
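Readout: growth inhibition relative to vehicle-treated cultures. Compound exposure was carried out in a genetically defined yeast strain deficient in DNA damage repair.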

Assay [2] is described as follows: NCI Yeast Anticancer Drug Screen. Data for the mec2-1 strain (AID 157). The following applies: S. cerevisiae mec2-1 strain, at 50.0 µM, stronger effect = higher value. An outline of the steps:
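Test agents were screened against the mec2-1 yeast strain, with defined DNA repair or cell cycle alteration. Growth was scored as inhibition against vehicle-only controls.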

Assay [3] is described as follows: NCI Yeast Anticancer Drug Screen. Data for the sgs1 mgt1 strain (AID 161).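 Further: 0% = growth of cultures given vehicle only.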 The following applies: S. cerevisiae sgs1 mgt1 strain, at 50.0 µM, stronger effect = higher value. An outline of the steps: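 Mutant yeast exposed to compound; growth scored against vehicle-only wells.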
The nature of assay [4]: NCI Yeast Anticancer Drug Screen. Data for the cln2 rad14 strain (AID 165).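 Further: 0% = growth equal to vehicle treated cultures.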 The settings on record: S. cerevisiae cln2 rad14 strain, at 50.0 µM, stronger effect = higher value. In outline: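 Growth of compound-exposed yeast (cln2 rad14 genotype) measured and expressed as inhibition relative to vehicle.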
Assay [5] is described as follows: NCI Yeast Anticancer Drug Screen. Data for the bub3 strain (AID 167). The settings on record: S. cerevisiae bub3 mutant strain, at 50.0 µM, stronger effect = higher value. An outline of the steps:
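Readout: yeast growth inhibition, expressed relative to vehicle-only wells. The test organism is a mutant strain from a panel with lesions in DNA repair or checkpoint genes.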

Assay [6] in a line: NCI Yeast Anticancer Drug Screen. Data for the mlh1 rad18 strain (AID 175). The settings on record: S. cerevisiae mlh1 rad18 strain growth inhibition; at 50.0 µM; stronger effect = higher value. In outline: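 In this whole-cell yeast screen, a strain with altered DNA damage repair is challenged with compound, and its growth is measured against matched vehicle-treated controls.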

For `C1CSCCSCCCSC2CCCCC2SC1` (centres undefined), the growth inhibition in assay [1] is 22.1%; in assay [2] it was -0.3%; in assay [3] it was -8.35%; in assay [4], 17.4%; in assay [5], 5%; in assay [6] it was 2.15%.
For `CC(O)C(O)C(O)C(O)C=O` (centres undefined), the growth inhibition was -13.2% in assay [1]; -11.8% in assay [2]; 3.8% in assay [3]; 14.1% in assay [4]; 7% in assay [5]; -10.2% in assay [6].
In the case of `CCCCCCCCCCCCCCCCN` (tested in a mixture with another compound), the growth inhibition is 29.9% in assay [1]; -11.1% in assay [2]; 7.9% in assay [3]; -24.1% in assay [4]; 26.5% in assay [5]; 17.4% in assay [6].
Turning to `COC(=O)C(=O)OC`, the growth inhibition in assay [1] is 27.1%; in assay [2] it was -10%; in assay [3], -11.3%; in assay [4] it was -39%; in assay [5] it was 1.15%; in assay [6], -3.35%.
With `CCN(CC)CCNc1ncnc2c1cnn2C`, the growth inhibition is 7.7% in assay [1]; 1.8% in assay [2]; -17.9% in assay [3]; -4.5% in assay [4]; -20.9% in assay [5]; -8.9% in assay [6].
Turning to `OCn1c2ccccc2c2ccccc21`, the growth inhibition in assay [1] was 19.8%; in assay [2], 0.55%; in assay [3] it was 33.7%; in assay [4], 20.8%; in assay [5] it was 35.9%; in assay [6], 19.8%.
Consider `COc1ccc(NC(=O)COC(=O)c2cccc3c(=O)c4ccccc4[nH]c23)cc1`, for which the growth inhibition in assay [1] was 43.4%; in assay [2] it was 41.2%; in assay [3], 27.4%; in assay [4], 23.2%; in assay [5], 21.2%; in assay [6], 48.6%.
Regarding `CCCCCCCC(=O)Nc1ccc(-n2c(=O)cc(C)n2C)cc1`, the growth inhibition is 15.7% in assay [1]; -1.25% in assay [2]; 12.2% in assay [3]; -32% in assay [4]; -7.7% in assay [5]; 14.1% in assay [6].
Take `O=[N+]([O-])c1ccc(-c2cccc3ccccc23)c([N+](=O)[O-])c1`: the growth inhibition in assay [1] was 15.7%; in assay [2], 34.9%; in assay [3], 17.1%; in assay [4] it was 15.9%; in assay [5], 33.5%; in assay [6], 21.1%.
In the case of `Cc1ccc2cc(N(C)C)ccc2[n+]1C`, the growth inhibition is 29.9% in assay [1]; 24.1% in assay [2]; 39.9% in assay [3]; 34.4% in assay [4]; 22.2% in assay [5]; 30.8% in assay [6].
On to `C/C(=C/CNc1ncnc2c1ncn2CCC(=O)O)CO`, for which the growth inhibition in assay [1] was -22.4%; in assay [2], 12.5%; in assay [3] it was -31.7%; in assay [4] it was 1.65%; in assay [5] it was 1.7%; in assay [6], -0.5%.
For the molecule `CC(C)(C)c1cc2c(O)c(c1)Cc1cc(C(C)(C)C)cc(c1O)Cc1cc(C(C)(C)C)cc(c1O)Cc1cc(C(C)(C)C)cc(c1O)Cc1cc(C(C)(C)C)cc(c1O)Cc1cc(C(C)(C)C)cc(c1O)Cc1cc(C(C)(C)C)cc(c1O)Cc1cc(C(C)(C)C)cc(c1O)C2`, the growth inhibition was -12.8% in assay [1]; 9.65% in assay [2]; 7.3% in assay [3]; 5.6% in assay [4]; -14% in assay [5]; -15.1% in assay [6].
`O=c1nc(-c2ccccc2)scc1-c1ccccc1`: the growth inhibition in assay [1] was -1%; in assay [2] it was -10.6%; in assay [3], 3.4%; in assay [4] it was 19.1%; in assay [5], 10%; in assay [6] it was -10.1%.
Take `c1ccc(SC(Sc2ccccc2)=C2CCC2)cc1`: the growth inhibition was 9.7% in assay [1]; -8.1% in assay [2]; 10.4% in assay [3]; 14.8% in assay [4]; 18% in assay [5]; -6.35% in assay [6].
As to `CN(C)S(=O)(=O)c1ccc(NC(=O)OC2CCCC2)cc1`, the growth inhibition in assay [1] is 12.9%; in assay [2], 3.7%; in assay [3], 6.8%; in assay [4] it was 33.2%; in assay [5], 24.6%; in assay [6], 0.35%.
For `COc1ccccc1CC(=O)O`, the growth inhibition in assay [1] is 27.9%; in assay [2] it was 2.15%; in assay [3] it was 16.4%; in assay [4], 17.3%; in assay [5], -1.85%; in assay [6], 0.05%.
For the molecule `NC(N)=N/N=C/C(=N\N=C(N)N)C(O)CO` (centres undefined), the growth inhibition was 28.9% in assay [1]; -4.45% in assay [2]; 1.85% in assay [3]; 2.4% in assay [4]; 4.85% in assay [5]; -9.1% in assay [6].
As for `Cc1c(N=Nc2cccc(Cl)c2)c(-c2ccccc2)nn1C(N)=S`, the growth inhibition in assay [1] was 80.3% (active); in assay [2] it was 45%; in assay [3], 96.8% (active); in assay [4] it was 12.4%; in assay [5], 91.5% (active); in assay [6] it was 92.5% (active).
As for `Cc1nn(C(=S)S)c(C)c1N=Nc1ccc(O)cc1`, the growth inhibition in assay [1] was 9.3%; in assay [2] it was 10.5%; in assay [3], 16.9%; in assay [4] it was -16.7%; in assay [5], 5.35%; in assay [6], 18.6%.

(Values after PubChem BioAssay (NCI).)
